VLA-4 inh = inhibition in a human VLA-4 binding assay | VLA-4 expressing cells, ligand binding flow cytometry | P13612 | inhibition, % (about 7 µM as worked out from the volumes in the protocol) | 330,000 compounds, 0.2% hits; in the data active means inhibition above about 50%
ABCB6 inh 2 = human ABCB6 transporter inhibition. fluorescence ratio to DMSO, % at 10 µM. K562-ABCB6 porphyrin accumulation, flow cytometry, 1 h; active compounds read low. 360,000 compounds, 0.19% hits. Q9NP58;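 active means fluorescence ratio to DMSO below 75%, the collection mean minus 3 SD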;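 further: signal is porphyrin accumulated inside mitochondria; 100% equals median channel fluorescence of DMSO control wells; lower ratio means ABCB6 inhibition with less porphyrin fluorescence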
Target sequence (Q9NP58 whole entry, looked up): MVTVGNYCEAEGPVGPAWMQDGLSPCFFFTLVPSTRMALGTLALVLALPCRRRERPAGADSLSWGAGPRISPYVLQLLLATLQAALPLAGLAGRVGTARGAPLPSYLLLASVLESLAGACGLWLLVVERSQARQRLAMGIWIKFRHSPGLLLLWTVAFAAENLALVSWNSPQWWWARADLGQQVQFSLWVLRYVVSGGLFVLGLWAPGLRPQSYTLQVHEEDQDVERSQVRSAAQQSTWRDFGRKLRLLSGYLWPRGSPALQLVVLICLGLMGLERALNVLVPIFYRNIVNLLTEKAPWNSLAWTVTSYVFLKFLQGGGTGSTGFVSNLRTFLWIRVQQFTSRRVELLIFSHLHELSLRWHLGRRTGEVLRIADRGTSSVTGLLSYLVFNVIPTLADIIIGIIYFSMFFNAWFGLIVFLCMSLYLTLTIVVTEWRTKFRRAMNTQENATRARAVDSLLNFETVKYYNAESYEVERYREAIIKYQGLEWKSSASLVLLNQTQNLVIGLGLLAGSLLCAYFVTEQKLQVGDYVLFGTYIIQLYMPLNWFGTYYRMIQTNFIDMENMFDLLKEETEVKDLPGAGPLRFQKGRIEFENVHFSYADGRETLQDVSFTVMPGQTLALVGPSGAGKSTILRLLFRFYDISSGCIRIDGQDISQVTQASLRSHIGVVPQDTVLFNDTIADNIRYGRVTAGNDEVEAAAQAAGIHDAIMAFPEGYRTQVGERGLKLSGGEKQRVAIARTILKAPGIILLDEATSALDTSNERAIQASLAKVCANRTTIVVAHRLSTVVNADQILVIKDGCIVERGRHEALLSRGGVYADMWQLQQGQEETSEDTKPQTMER
CaV13 ICDI inh = Primary screen for inhibitors of IQ motif and Ca2+-dependent inactivation inhibitor domain binding in CACNA1D, Förster resonance energy transfer in living cells, …; AID 743397; inhibition, % at 12.3 µM; HEK cells, CFP/YFP FRET ICDI-IQ, plate reader, 10 min; percent FRET-ratio fall versus neutral wells; 340,000 compounds, 0.098% hits;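 active means mean replicate inhibition of at least 30% and at least 1% of replicates passing that level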;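 further: 0% = median of the neutral control wells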
Exocytosis inh = lytic granule exocytosis inhibition | TALL-104 LAMP-1 surface exposure, flow cytometry; cells stimulated with thapsigargin and PMA | inhibition, % at 10 µM | 360,000 compounds, 0.66% hits | AID 651702;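 active means inhibition above about 55%, limit read from the data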
VLA-4 allo CP = human VLA-4 allosteric modulation in cherry picked compounds | shares compounds with VLA-4 inh | U937 cells, HUTS-21 LIBS mAb binding, flow cytometry; LDV ligand present at threefold Kd | inhibition, % at 6.7 µM | 1,300 compounds, 2% hits | AID 2813; in the data active means inhibition above about 40%;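 further: 0% = ligand without compound and 100% = no ligand background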
ABCB6 inh CP1 = inhibitors of human ABC transporter ABCB6; shares compounds with ABCB6 inh 2; K562-ABCB6 porphyrin accumulation, flow cytometry, 1 h; active compounds read low; 700 tested, under 10 active; ratio response (% of DMSO), % at 10 µM;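 active means repeat-averaged ratio response below 75% of DMSO, the collection mean minus 3 SD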;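 further: median porphyrin fluorescence at 575 nm with 488 nm excitation from mitochondria; lower ratio means less porphyrin signal so ABCB6 inhibition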
Granule exo CP1 = blocks lytic granule exocytosis; inhibition, % at 10 µM; AID 651954; shares compounds with Exocytosis inh; 1,500 compounds, 11% hits; TALL-104 cells, LAMP-1 externalization, flow cytometry; stimulated with PMA plus thapsigargin; in the data active means inhibition above about 60%;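 further: 0% = stimulated vehicle wells and 100% = unstimulated wells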
An asterisk follows results filed as active. Most compounds without a hit are left out; they make up all but 1.1% or so of the library.

What do the screens show for `O=C(COC(=O)c1ccccc1Cl)NC1CCCCCC1`?
VLA-4 inh: -6; ABCB6 inh 2: 91; CaV13 ICDI inh: -2; Exocytosis inh: -2; VLA-4 allo CP: -5

What do the screens show for `OC(CNCc1ccco1)Cn1c2ccc(Br)cc2c2cc(Br)ccc21` (stereo not given)?
VLA-4 inh: 67*; ABCB6 inh 2: 103; Exocytosis inh: 78*; VLA-4 allo CP: 38; Granule exo CP1: -9

What do the screens show for `Cc1coc2c1c(C)cc1oc(=O)c(Cc3ccccc3)c(C)c12`?
VLA-4 inh: -8; ABCB6 inh 2: 66*; CaV13 ICDI inh: -5; Exocytosis inh: 63*; ABCB6 inh CP1: 100; Granule exo CP1: -11

What do the screens show for `Cc1ccccc1NC(=O)N(C)[C@H]1C[C@H]2c3[nH]c4c(-c5ccc6c(c5)OCO6)cccc4c3CCN2C(=O)[C@H]1[C@H](C)O`?
CaV13 ICDI inh: -4

What do the screens show for `Cc1ccc(-c2nc(-c3ccccc3)no2)cc1`?
VLA-4 inh: 95*; ABCB6 inh 2: 95; Exocytosis inh: -1; VLA-4 allo CP: 0

Results for CCOC(=O)c1ccc(N2C(=O)CC(N3CCOCC3)C2=O)cc1 (stereo not given) ?
VLA-4 inh: 5; ABCB6 inh 2: 92; Exocytosis inh: 1; VLA-4 allo CP: 0

How did Cn1nc(-c2ccccc2)c(CO)c1Oc1ccc(F)cc1 do in these assays?
VLA-4 inh: 1; ABCB6 inh 2: 69*; CaV13 ICDI inh: -4; Exocytosis inh: 1; ABCB6 inh CP1: 104

Results for CCN(CC)C1=CC(=[N+]2CCCC2)CC(C)(C)C1 ?
VLA-4 inh: -3; ABCB6 inh 2: 67*; CaV13 ICDI inh: -3; Exocytosis inh: -1; ABCB6 inh CP1: 103

How did O=C(Nc1ccc2c(c1)OCO2)C1Cc2c(-c3ccc(Cl)cc3)ccnc2O1 (stereo not given) do in these assays?
ABCB6 inh 2: 97; CaV13 ICDI inh: -10; Exocytosis inh: -3; ABCB6 inh CP1: 97

Results for Cc1cccc(N2CCN(C(=O)CCN3C(=O)C4C5C=CC(C5)C4C3=O)CC2C)c1 (stereo not given) ?
VLA-4 inh: 10; ABCB6 inh 2: 67*; CaV13 ICDI inh: -4; Exocytosis inh: -6; ABCB6 inh CP1: 96

How did Nc1[nH]c(C(=O)c2ccccc2)c(-c2ccccn2)c1C(=O)c1c[nH]c2ccc(F)cc12 do in these assays?
CaV13 ICDI inh: -22

How did COc1ccccc1-c1sc2ccccc2c1-c1ccc(OCCN2CCCCC2)cc1 do in these assays?
ABCB6 inh 2: 101; Exocytosis inh: 30; VLA-4 allo CP: 0

What do the screens show for `Cc1ncc([N+](=O)[O-])n1CC(=O)Nc1cc(Cl)ccc1Cl`?
VLA-4 inh: 10; ABCB6 inh 2: 10*; CaV13 ICDI inh: -3; Exocytosis inh: 2; ABCB6 inh CP1: 98

How did Nc1sccc1C(=O)c1ccc(Cl)cc1 do in these assays?
ABCB6 inh 2: 113; CaV13 ICDI inh: -8; Exocytosis inh: 82*; Granule exo CP1: -3

Results for O=C(O)C(Cc1c[nH]c2ccccc12)NS(=O)(=O)c1ccc(F)cc1 (stereo not given) ?
ABCB6 inh 2: 98; CaV13 ICDI inh: -10; Exocytosis inh: -6

How did CC1Cc2ccccc2N1C1=NS(=O)(=O)c2ccccc21 (stereo not given) do in these assays?
VLA-4 inh: 3; ABCB6 inh 2: 73*; CaV13 ICDI inh: -8; Exocytosis inh: 4; ABCB6 inh CP1: 102

Results for CN(C)S(=O)(=O)c1cccc(NC(=O)c2cc(-c3cccs3)nn2-c2ccccc2)c1 ?
VLA-4 inh: 40; ABCB6 inh 2: 97; CaV13 ICDI inh: -6; Exocytosis inh: 5; VLA-4 allo CP: 1

What do the screens show for `CCOC(=O)C1CCN(C(=O)CCc2nnc3ccc(N4CCN(C)CC4)nn23)CC1`?
VLA-4 inh: -129; ABCB6 inh 2: 98; CaV13 ICDI inh: -6; Exocytosis inh: -6; ABCB6 inh CP1: 101

What do the screens show for `COc1ccc(C(=O)OCC(=O)Nc2cc(C)c(C)cc2[N+](=O)[O-])cc1`?
VLA-4 inh: 54*; ABCB6 inh 2: 57*; CaV13 ICDI inh: -2; Exocytosis inh: -2; VLA-4 allo CP: 0; ABCB6 inh CP1: 102

Results for Cc1nc2c(C(=O)NCc3ccco3)cnn2c(C)c1Cc1ccc(F)cc1Cl ?
VLA-4 inh: -8; ABCB6 inh 2: 72*; CaV13 ICDI inh: -4; Exocytosis inh: 0; ABCB6 inh CP1: 100

What do the screens show for `Cc1ccc(S(=O)(=O)C2(C(=O)N3CCN(c4ccccc4F)CC3)CC2)cc1`?
VLA-4 inh: 5; ABCB6 inh 2: 72*; CaV13 ICDI inh: -4; Exocytosis inh: -8; ABCB6 inh CP1: 101

Results for COc1cc(C)ccc1S(=O)(=O)NC(=O)C1(C)CCN1C(=O)Cc1ccc(C(C)(C)C)cc1 (stereo not given) ?
ABCB6 inh 2: 99; CaV13 ICDI inh: -7; Exocytosis inh: -5; ABCB6 inh CP1: 100

Results for COC(=O)[C@]12C[C@H](CC(=O)N3CCN(C(=O)C4CC4)CC3)C(=O)N(CCC3=CCCCC3)C1=C[C@H](C(C)(C)C)O[C@@H]2C ?
CaV13 ICDI inh: -6

How did CCOC(=O)C1=C(c2ccccc2)NC(N)=NC1c1ccc(OCc2ccc(Cl)cc2)c(OC)c1 (stereo not given) do in these assays?
VLA-4 inh: 12; ABCB6 inh 2: 97; CaV13 ICDI inh: -4; Exocytosis inh: 3

How did CC(C)(C)c1ccc(S(=O)(=O)NC(=O)C2(C)CCN2C(=O)Cc2ccc(-c3ccccc3)cc2)cc1 (stereo not given) do in these assays?
ABCB6 inh 2: 90; CaV13 ICDI inh: -4; Exocytosis inh: -4; ABCB6 inh CP1: 98

What do the screens show for `COc1ccccc1C(=O)NCCC(=O)N(Cc1ccco1)Cc1cccs1`?
VLA-4 inh: 4; ABCB6 inh 2: 96; CaV13 ICDI inh: -6; Exocytosis inh: -4

Results for COC(=O)[C@]1(CC(C)C)NC=C(C(=O)c2ccccc2)[C@@H]1c1cccs1 ?
CaV13 ICDI inh: -4

What do the screens show for `S=C(NCCc1ccccc1)Nc1ccccc1Cl`?
VLA-4 inh: 11; ABCB6 inh 2: 100; CaV13 ICDI inh: -16; Exocytosis inh: -5

Results for O=C1Cc2cc(S(=O)(=O)Nc3ccc(N4CCOCC4)cc3)ccc2N1 ?
VLA-4 inh: 10; ABCB6 inh 2: 96; CaV13 ICDI inh: -6; Exocytosis inh: -2; VLA-4 allo CP: -10

What do the screens show for `C#CCOc1ccc2c(C)cc(=O)oc2c1`?
VLA-4 inh: 52*; ABCB6 inh 2: 99; CaV13 ICDI inh: -6; Exocytosis inh: 6; VLA-4 allo CP: inactive

What do the screens show for `Cc1onc(-c2ccccc2Cl)c1C(=O)NCC1CCCO1` (stereo not given)?
VLA-4 inh: 14; ABCB6 inh 2: 74*; Exocytosis inh: 0; ABCB6 inh CP1: 101

Assay outcomes as filed in PubChem BioAssay.
